This note sets out measurements from PubChem BioAssay AID1345085 (National Center for Advancing Translational Sciences (NCATS), 2018).

Inconclusive results are not listed. Calls of active or inactive are those of the source. Calls follow the shape of the dose curve; as a rule, active = well fitted cell-killing curve with a large enough effect; inconclusive = small, poorly fitted or top-dose-only effect, or effect the other way; inactive = no such curve, though single readings can be large or run the other way.
% is scaled to controls: 0 for no effect and ±100 for the full control effect; potency is read from the fitted curve at half-maximal effect.

For the experiment, the system named is Jar. In words: Confirmatory qHTS for gynecologic anti-cancer compounds from libraries of approved drugs and bioactive compounds. Also: nearly all actives have a fitted effect of over 55% in size. Conditions: gynecologic cancer cell panel viability, ATPlite luminescence, 48 h; series mostly up to 57.6 µM; activity change, negative = viability loss: at the top concentration. The procedure, abridged: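 Cells (1,000/well) were plated, left 16 h at 37 C/5% CO2, then given compound at 11 concentrations (1:3) from 57.5 uM to 0.977 nM for 48 h. ATPlite luminescence after 15 min at room temperature gave IC50 values.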
On the technique in general: qHTS replaces the single test concentration by a dilution series.
For `NC(=O)c1cnc(-c2ccc(C3(N)CCC3)cc2)c(-c2ccccc2)c1`, the Potency was 27.3 µM (active).

For the compound `CCN(CC)CCCC(C)Nc1ccnc2cc(Cl)ccc12` (centres undefined), the “activity change, negative = viability loss” value is 12.7% [at 19.5 µM] (inactive).

Consider `CN(C)C(CCOc1cccc2ccccc12)c1ccccc1` (centres undefined), for which the “activity change, negative = viability loss” value is 2.73% (inactive).

On to `CCc1nc(C(N)=O)c(Nc2ccc(N3CCC(N4CCN(C)CC4)CC3)c(OC)c2)nc1NC1CCOCC1`, for which the Potency was 13.4 µM (active).

With `COc1cc2nccc(Oc3ccc(NC(=O)C4(C(=O)Nc5ccc(F)cc5)CC4)cc3)c2cc1OC`, the Potency is 27.3 µM (active).

Turning to `Cc1ccc(C(=O)Nc2ccc(CN3CCN(C)CC3)c(C(F)(F)F)c2)cc1C#Cc1cnc2cccnn12`, the Potency is 30.6 µM (active).

For `CCCCc1oc2ccccc2c1C(=O)c1cc(I)c(OCCN(CC)CC)c(I)c1`, the Potency was 79.4 µM (active).

Turning to `Cn1cnc2c(F)c(Nc3ccc(Br)cc3Cl)c(C(=O)NOCCO)cc21`, the “activity change, negative = viability loss” value was 16.4% (inactive).

As to `CNc1nccc(-c2cccnc2Oc2cc(C(=O)Nc3cccc(C(F)(F)F)c3)ccc2C)n1`, the Potency was 19.3 µM (active).

Consider `Cc1cc(C(=O)N2CCN(c3cccc(Cl)c3)CC2)n(-c2ccccc2)n1`, for which the Potency was 1.72 µM (active).

For the compound `FC(F)(F)c1ccc(/C=C/c2nc(COc3ccc(CCCCn4ccnn4)cc3)co2)cc1`, the Potency is 0.0172 µM (active).

On to `CCCC(=O)O[C@]1(C(=O)CCl)[C@@H](C)C[C@H]2[C@@H]3CCC4=CC(=O)C=C[C@]4(C)[C@@]3(F)C(=O)C[C@@]21C`, for which the Potency is 43.2 µM (active).

For the compound `COC(C)(C)CCn1nc(Nc2c(C)cccc2C)c2cnc(Nc3ccc(OCCN4CCCC4)c(F)c3)nc21`, the Potency was 27.3 µM (active).

Consider `Cc1cnc(Nc2ccc(CN3CCOCC3)cc2)nc1Nc1cccc(S(=O)(=O)NC(C)(C)C)c1`, for which the Potency was 9.68 µM (active).

As to `Nc1ccccc1NC(=O)c1ccc(CNc2nccc(-c3cccnc3)n2)cc1`, the Potency is 1.93 µM (active).

As for `CC(=O)OC12COC1CC(O)C1(C)C(=O)C(O)C3=C(C)C(OC(=O)C(O)C(NC(=O)OC(C)(C)C)c4ccccc4)CC(O)(C(OC(=O)c4ccccc4)C21)C3(C)C` (centres undefined), the Potency is 0.0432 µM (active).

With `Cc1cnc(Nc2ccc(OCCN3CCCC3)cc2)nc1Nc1cccc(S(=O)(=O)NC(C)(C)C)c1`, the Potency was 17.2 µM (active).

Turning to `CNC(=O)c1nn(C)c2c1C(C)(C)Cc1cnc(Nc3ccc(N4CCN(C)CC4)cc3)nc1-2`, the Potency was 1.72 µM (active).

As for `OC[C@H]1O[C@@H](n2cnc3c(=S)nc[nH]c32)[C@H](O)[C@@H]1O`, the Potency is 12.2 µM (active).

Regarding `COc1cc2c(cc1-c1c(C)noc1C)ncc1[nH]c(=O)n(C(C)c3ccccn3)c12` (centres undefined), the Potency was 27.3 µM (active).

Take `O=C(CCCCCCC(=O)Nc1ccccc1)NO`: the Potency is 3.85 µM (active).

`O=C(c1ccc(F)c(F)c1Nc1ccc(I)cc1F)N1CC(O)([C@@H]2CCCCN2)C1`: the Potency was 21.7 µM (active).

Take `Cn1cnc2c(F)c(Nc3ccc(Br)cc3F)c(C(=O)NOCCO)cc21`: the “activity change, negative = viability loss” value is 5.2% (inactive).

`CCC1=CC2CN(C1)Cc1c([nH]c3ccccc13)[C@@](C(=O)OC)(c1cc3c(cc1OC)N(C)[C@H]1[C@@](O)(C(=O)OC)[C@H](OC(C)=O)[C@]4(CC)C=CCN5CC[C@]31[C@@H]54)C2` (some centres undefined): the Potency was 0.133 µM (active).
